Only some compounds are listed: those with a hit (about 2.5% of all), similar ones and a draw of the others.
Cruzain noTriton – qHTS Assay for Promiscuous and Specific Inhibitors of Cruzain (without detergent); AID 1476, 2009; Potency, µM, hits mostly inhibitors; purified cruzain, Z-FR-AMC fluorescence, no detergent; 200,000 compounds, 2.3% hits; further: nearly all actives have a fitted effect of over 40% in size
Target sequence (P25779 123-467 limits assumed): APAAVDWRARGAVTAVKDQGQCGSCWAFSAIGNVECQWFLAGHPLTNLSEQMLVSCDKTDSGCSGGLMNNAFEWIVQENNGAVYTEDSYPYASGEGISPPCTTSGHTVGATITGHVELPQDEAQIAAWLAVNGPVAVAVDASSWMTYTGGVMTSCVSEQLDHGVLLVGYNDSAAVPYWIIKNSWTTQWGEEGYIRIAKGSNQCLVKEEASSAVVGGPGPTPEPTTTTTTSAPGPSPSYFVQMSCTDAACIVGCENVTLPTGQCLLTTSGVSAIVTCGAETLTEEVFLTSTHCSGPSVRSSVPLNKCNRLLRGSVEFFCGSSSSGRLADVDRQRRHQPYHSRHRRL
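Purified cruzain at 1.5 nM, pre-incubated 15 min with compound at room temperature in 100 mM sodium acetate pH 5.5, 5 mM DTT, 0.00005% Triton X-100. Reaction started with 2 uM Z-FR-AMC; AMC fluorescence increase over 60 s gives rate.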
Cruzain Triton – qHTS Assay for Promiscuous and Specific Inhibitors of Cruzain (with detergent). Cruzipain (Trypanosoma cruzi), P25779. purified cruzain, Z-FR-AMC fluorescence, 0.01% Triton. Potency, µM, usual class: inhibitors. 200,000 compounds, 0.43% hits. AID 1478, 2009; further: nearly all actives have a fitted effect of over 40% in size
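Steps: dispense cruzain (1.5 nM final) in acetate buffer pH 5.5 with DTT and 0.01% Triton X-100; pin-transfer compounds; incubate 15 min RT; add Z-FR-AMC (2 uM final); read fluorescence every 30 s, using the 60 s intensity change.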
Numbers stand for hits; – = inactive; ? = inconclusive. The call rests on the fitted dose curve; in most records, active means well fitted curve in the direction sought with a large enough effect; inconclusive means small, poorly fitted or top-dose-only effect, or another doubt; inactive means no such curve, though single readings can be large; an effect the other way counts as inactive or inconclusive.

SMILES	Cruzain noTriton	Cruzain Triton
CCOC(=O)c1ccc(NS(=O)(=O)c2ccc3[nH]c4c(c3c2)CCCCC4)cc1	?	–
O=C(Cn1c(=O)c(C(F)(F)F)nc2ccccc21)Nc1cccc(Br)c1	–	–
Cc1[nH]c2ccccc2c1C(=O)COC(=O)CCS(=O)(=O)c1ccccc1Cl	–	–
CC(C)Cn1c(=O)c2sccc2n2c(CCCC(=O)NC3CCCCC3)nnc12	–	–
O=C(NCCc1ccc(Cl)cc1)c1ccc2c(c1)N(Cc1ccccc1)CCS2	–	–
COc1ccc(C(=O)N/N=C/c2ccc(OC(=O)c3ccccc3)cc2)cc1	?	–
CC(C)OC(=O)CC(=O)CSc1nc(-c2ccc(F)cc2)cc(-c2ccccc2)c1C#N	–	–
COc1ccc2c(Sc3ccc(C)cc3)c(C(=O)NCCc3ccccc3)[nH]c2c1	16µM	–
COc1ccc(-c2c(C#N)c(SCC(=O)Nc3ccc(Br)cc3)nc(C)c2C(=O)Nc2ccccc2)cc1	10µM	–
O=[N+]([O-])c1cc(/C=N/N2CCN(C3c4ccccc4-c4ccccc43)CC2)ccc1Cl	12.6µM	–
Cc1oc2c(C)c3oc(=O)c(CC(=O)N4CCCCC4)c(C)c3cc2c1C	–	–
CC1=Nc2cc(C(=O)NCCc3ccc(Cl)cc3)ccc2Sc2c(C)ccc(C)c21	25.1µM	–
Cc1cc(NC(=O)CSc2nnc(Nc3ccccc3)s2)no1	15.8µM	–
CCCC(=O)NC(NC(=S)Nc1ccc(N=Nc2ccccc2)cc1)C(Cl)(Cl)Cl (centres undefined)	–	–
CCOC(=O)CC(=O)CSc1nc(N)c(C#N)c(-c2ccc(Cl)cc2)c1C#N	31.6µM	–
COc1ccc(NC(=O)Cn2c(=O)n(Cc3ccc(C(=O)NCc4ccccc4Cl)cc3)c(=O)c3ccccc32)cc1OC	–	–
COC(=O)c1cc(OC)c(OC)c(OC)c1NC(=O)c1cc(=O)n(C)c(=O)n1C	–	–
CCCCCC(=O)Nc1nc(C)c(-c2csc(Nc3cc(OC)ccc3OC)n2)s1	?	–
Cc1nc(C)c(-c2csc(NCc3ccco3)n2)s1	–	–
Cc1cc(C)c(OCC(=O)N(Cc2ccc(N(C)C)cc2)CC2CCCO2)c(C)c1 (centres undefined)	–	–
CCCC(=O)Nc1nc(C)c(-c2csc(Nc3ccc(Cl)cc3)n2)s1	12.6µM	–
COc1ccccc1CNC(=O)c1cc2cccc3c2n1CCS3	25µM	–
CNC(=O)c1c(NC(=O)c2ccc(S(=O)(=O)N3CCCCC3)cc2)sc2c1CCC2	–	–
O=C(O)[C@H]1[C@H]2C[C@H]3c4[nH]c5ccccc5c4CCN3C[C@@H]2CC[C@@H]1O	–	–
Cc1ccc(NC(=O)Cc2nnc(SCC(=O)c3ccc(Br)cc3)n2C)cc1Cl	12.6µM	–
SMILES	Cruzain noTriton	Cruzain Triton
O=C(Nc1ccccc1)/C(=C/c1ccccc1)c1ccccc1	13µM	–
O=C(CCc1ccccc1)NCc1ccccn1	–	–
N#Cc1ccc(-c2cccs2)nc1SCC(=O)Nc1cccc(C(F)(F)F)c1	20µM	–
COc1ccc(/C=N/NC(=O)c2cccc([N+](=O)[O-])c2)cc1OC(=O)c1ccc(C)cc1	–	–
Cc1ccc(CSC2=Nc3sccc3C3=NC(=O)CN23)cc1	20µM	–
O=c1c2sc3ccccc3c2n(Cc2cccc(C(F)(F)F)c2)c(=O)n1-c1ccccc1	–	–
CCOc1ccccc1NC(=O)CSc1cc(=O)n(CC)c2ccccc12	–	–
Cc1nc(NC(=O)COC(=O)CCS(=O)(=O)c2ccccc2Cl)c(Cl)cc1Cl	–	22.4µM
O=C(CCn1ccc2cc(S(=O)(=O)N3CCCC3)ccc21)NCc1ccccc1Cl	–	–
Cc1ccc(-n2nc(C(=O)N(C)c3ccc(C)c(C)c3)c3c4ccccc4n(C)c3c2=O)cc1	–	–
O=C(Nc1ccc2c(c1)OCO2)Nc1ccc(Cl)cc1Cl	25.1µM	–
O=C(NCCC1=CCCCC1)c1ccc2c(c1)N(Cc1ccc(F)cc1)C(=O)c1ccccc1S2(=O)=O	?	–
Cc1cccc(C(=O)Nc2ccc3nc(SCC(=O)N4CCc5ccccc54)sc3c2)c1	?	–
O=C(CCN1CCCC1Cc1ccccc1)c1ccc2c(c1)OCCO2 (centres undefined)	20µM	25µM
CC(=O)NCCc1nc2ccccc2n1CCCCOc1ccc(Cl)cc1	?	–
Cc1ccc(-n2ccnc(NCCc3ccc(S(N)(=O)=O)cc3)c2=O)cc1C	–	–
Cc1ccc(CN2CCC(CNc3ncnc4onc(-c5ccc(Cl)cc5)c34)CC2)cc1	–	–
Cc1ccc(Cn2cc(C(=O)c3ccc(F)cc3)c(=O)c3cc4c(cc32)OCO4)cc1	–	–
CCOc1cc(CNC(=O)NC2COc3ccccc3C2)cc(OCC)c1OCC (centres undefined)	?	–
COc1cc(/C=N/NC(N)=O)ccc1OCC(=O)Nc1ccc(C)c(C)c1	–	–
CC1=C(c2ccc(C)cc2)S(=O)(=O)N(Cc2ccc(C(=O)Nc3ccc(C)c(F)c3)cc2)C1=O	20µM	–
CCOc1ccc(N2C(=O)CS(=O)(=O)C23C(=O)N(Cc2cccc(Cl)c2)c2ccccc23)cc1 (centres undefined)	10µM	–
COc1ccc(OC)c(S(=O)(=O)Nc2cc3c(C(C)=O)c(C)oc3c3ccccc23)c1	–	–
Cc1ccc(OCC(=O)NC(=S)Nc2ccc3c4c(cccc24)CC3)cc1	?	–
CCOc1cc(/C=N/NC(=O)c2cc(C)[nH]n2)ccc1OC(=O)c1ccc([N+](=O)[O-])cc1	–	–
SMILES	Cruzain noTriton	Cruzain Triton
CCc1ccc(NC(=O)C2CCN(S(=O)(=O)c3ccc4[nH]c5c(c4c3)CCCCC5)CC2)cc1	10µM	–
CC(C)C(c1nnnn1C1CCCCC1)N1CCc2ccccc21 (centres undefined)	–	–
CC(=O)Nc1nonc1-c1nnc(SCC(=O)Nc2ccc(C)cc2)n1-c1ccccc1	?	–
COc1ccc(-c2[nH]ncc2C(=O)NCc2ccccc2OC)cc1	–	–
COc1ccccc1NC(=O)Cn1nc2c3cc(F)ccc3n(Cc3cccc(C)c3)cc-2c1=O	–	–
CCc1ccccc1NC(=O)CCCN1C(=O)COc2ccc(C)cc21	–	–
O=C1c2ccccc2C(Nc2cccnc2)N1Cc1ccc2c(c1)OCO2 (centres undefined)	–	–
CCOc1ccc(C(=O)CSc2nc3cc(C(=O)NC4CCCC4)ccc3c(=O)n2CC2CCCO2)cc1 (centres undefined)	–	–
Cc1nc2c(C(=O)NCCCN(CC(C)C)CC(C)C)cnn2c(C)c1Cc1c(F)cccc1Cl	–	–
CCn1c(C(=O)NCc2ccc(OC)cc2)cc2sc(Cl)cc21	–	–
CCCn1c(=N)c(C(=O)NCC2CCCO2)cc2c(=O)n3cccc(C)c3nc21 (centres undefined)	?	31.6µM
COc1ccccc1/C=C/C(=O)NC(=S)Nc1ccc(S(=O)(=O)N(C)c2ccccc2)cc1	4µM	–
CCN(CC)CC[n+]1ccc2c(C)c3[nH]c4ccccc4c3c(C)c2c1	–	–

Compound activity (PubChem BioAssay)
